VACV mCherry inh = inhibitors of vaccinia virus infection (mCherry reporter signal). Vaccinia virus mCherry reporter infection, fluorescence. Potency, µM (series often up to 36.5 µM), most hits filed as inhibitors. actives 0.63% (n = 310,000). AID 720579; calls by dose curve; tested in A549 cells; also: nearly all actives have a fitted effect of over 35% in size
FMDV inh = antivirals against foot and mouth disease virus; actives 1.2% (n = 410,000); FMDV antiviral cell-based qHTS; Potency, µM (doses to about 57.9 µM), usual class: inhibitors; calls by dose curve; tested in HEK293T cells; also: read-out not given here; nearly all actives have a fitted effect of over 45% in size
VACV Venus inh = inhibitors of vaccinia virus (Venus reporter); Vaccinia virus Venus reporter expression, fluorescence; Potency, µM (top dose mostly 36.5 µM), usual class: inhibitors; actives 0.46% (n = 330,000); AID 720580; calls by dose curve; tested in A549 cells; also: nearly all actives have a fitted effect of over 30% in size
Giardia FBPA inh = inhibitors of Giardia lamblia fructose-1,6-bisphosphate aldolase | A8B2U2 | purified Giardia FBPA | Potency, µM (top dose mostly 59.6 µM), usual class: inhibitors | actives 0.71% (n = 290,000) | AID 2451; active = well fitted inhibition curve with a large enough effect; inconclusive = small, poorly fitted or top-dose-only effect, or effect the other way; also: nearly all actives have a fitted effect of over 55% in size
Target sequence (A8B2U2 whole entry, looked up): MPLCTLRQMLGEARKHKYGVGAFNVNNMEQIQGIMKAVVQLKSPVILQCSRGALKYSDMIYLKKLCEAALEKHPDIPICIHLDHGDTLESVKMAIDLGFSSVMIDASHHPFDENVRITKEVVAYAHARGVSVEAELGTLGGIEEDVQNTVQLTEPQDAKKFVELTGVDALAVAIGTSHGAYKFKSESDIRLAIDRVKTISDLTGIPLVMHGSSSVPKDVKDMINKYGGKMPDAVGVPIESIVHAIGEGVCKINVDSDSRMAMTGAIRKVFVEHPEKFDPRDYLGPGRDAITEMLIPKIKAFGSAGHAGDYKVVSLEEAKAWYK
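Giardia FBPA (40 nM reagent) was preincubated 10 min at RT with compound (up to 57.5 uM final), then substrate plus GAPDH/TPI/NAD/arsenate coupling system with diaphorase/resazurin was added; resorufin fluorescence (525/598 nm) was read after 20 min.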
Of the large screens only hits and unclear results are named; the others gave an inactive call. An excerpt weighted towards active compounds, which were near 2.2% of everything screened.

Cc1c(C)c2c(OCC(=O)N[C@@H](C)C(=O)O)cc3c(c2oc1=O)CCC(C)(C)O3	none
C(C#CCCCCCCCCC[n+]1ccccc1)#CCCCCCCCCC[n+]1ccccc1	VACV mCherry inh 10µM, FMDV inh 17.8µM, VACV Venus inh 10µM
Cn1cc([N+](=O)[O-])c(C(=O)Nc2cc(Oc3ccccc3)cc([N+](=O)[O-])c2)n1	VACV mCherry inh 14µM, FMDV inh inconclusive, VACV Venus inh inconclusive
COc1ccc(CCNC(=O)Cc2ccccc2)cc1OC	none
O=C(NCC1CCC2(CCN(Cc3cnn(-c4ccc(F)cc4)c3)CC2)O1)c1ccccc1 (stereo not drawn)	none (no result: Giardia FBPA inh)
CN(C)CC(CCC(CN(C)C)C(=O)c1ccccc1)C(=O)c1ccccc1 (stereo not drawn)	VACV mCherry inh inconclusive, FMDV inh 28µM, VACV Venus inh 11µM
COc1cc(CN2CCC3(CC2)CC3C(=O)Nc2ccc3sc(C)nc3c2)ccc1F (stereo not drawn)	none (no result: Giardia FBPA inh)
CCc1c(C)nc2ncnn2c1NCCc1ccccc1	FMDV inh inconclusive (no result: VACV mCherry inh, VACV Venus inh)
CCOC(=O)c1c(C)[nH]c(C(=O)OCC(=O)Nc2sccc2C(N)=O)c1C	FMDV inh 16µM, VACV Venus inh inconclusive (no result: Giardia FBPA inh)
COc1ccc(C(=O)N/N=C/c2cc(Br)ccc2O)cc1OC	VACV mCherry inh 17.8µM
CC(=O)Oc1ccc(C2=Cc3ccc(OC(C)=O)cc3OC2C)cc1 (stereo not drawn)	VACV mCherry inh 10µM (no result: Giardia FBPA inh)
Cc1c(/C(O)=C2/C(=O)C(=O)N(Cc3cccnc3)C2c2ccccn2)cnn1-c1ccccc1 (stereo not drawn)	FMDV inh 4µM
Cc1onc(-c2c(F)cccc2Cl)c1C(=O)N1CCN(c2ncc(Br)cn2)CC1	FMDV inh 28.2µM
O=C(c1ccccc1)C(CCC(CN1CCOCC1)C(=O)c1ccccc1)CN1CCOCC1 (stereo not drawn)	FMDV inh 25µM, VACV Venus inh 7.9µM (no result: VACV mCherry inh)
Cc1ccc(NC(=O)Cn2nc(C(=O)O)c3ccccc3c2=O)cc1S(=O)(=O)N1CCCCC1	FMDV inh 39.8µM (no result: Giardia FBPA inh)
Cc1ccc([N+](=O)[O-])cc1-c1ccc(/C=C(\C#N)c2[nH]nc(N)c2C#N)o1	VACV mCherry inh 10µM, VACV Venus inh inconclusive
COC1=CC(=O)c2nc(Cl)ccc2C1=O	VACV mCherry inh inconclusive, FMDV inh 10µM, VACV Venus inh inconclusive (no result: Giardia FBPA inh)
c1ccc(-c2cn3nc(-c4ccccc4)sc3n2)cc1	FMDV inh 10µM (no result: Giardia FBPA inh)
CC1(C)O[C@H]2CC(=O)OC[C@]23[C@H]2CC[C@@]4(C)[C@H](c5ccoc5)OC(=O)[C@H]5O[C@]54[C@]2(C)C(=O)C[C@@H]13	none (no result: Giardia FBPA inh)
CCOC(=O)C(NC(=O)CCl)(Nc1sc(C)c(CC)c1C#N)C(F)(F)F (stereo not drawn)	VACV mCherry inh 10µM, FMDV inh inconclusive, VACV Venus inh inconclusive
Nc1cnccc1C(=O)O	Giardia FBPA inh 12.6µM
Cc1cc(NC(=O)c2ccc3c(c2)OCO3)ccc1NC(=O)c1ccccc1	FMDV inh 7.9e-05µM
Cc1nc2ccccc2nc1CN1CCOc2ccc(C3(O)CCN(c4ccccc4F)CC3)cc2C1	FMDV inh inconclusive (no result: Giardia FBPA inh)
CCOC(=O)c1c(C)n(-c2ccccc2)c2ccc(OC(=O)c3ccccc3NC(=O)C(C)C)cc12	FMDV inh 32µM (no result: Giardia FBPA inh)
N#Cc1cc(Oc2cccc3cccnc23)c(-n2nnc3ccccc32)cc1C#N	FMDV inh 15.8µM (no result: VACV mCherry inh, VACV Venus inh)
O=C(Nc1cccc(F)c1)C1CCN(c2nc3ccccc3nc2C(F)(F)F)CC1	FMDV inh inconclusive (no result: Giardia FBPA inh)
CCCCCc1c(-c2ccccc2OC)ncn1CCc1ccccc1OC	VACV mCherry inh inconclusive, FMDV inh 25.1µM, VACV Venus inh inconclusive (no result: Giardia FBPA inh)
O=C(CSc1ncnc2c1nnn2Cc1ccc(F)cc1)NCC1CCCO1 (stereo not drawn)	FMDV inh 35µM (no result: VACV mCherry inh, VACV Venus inh)
CN(CCOc1ccc(Cl)cc1)C(=O)c1cccc(S(=O)(=O)N2CCN(Cc3ccccc3)CC2)c1	FMDV inh 10µM (no result: VACV mCherry inh, VACV Venus inh, Giardia FBPA inh)
CCOC(=O)C1CCCN(S(=O)(=O)c2ccc(Cl)nc2)C1 (stereo not drawn)	VACV mCherry inh 14.1µM, VACV Venus inh inconclusive (no result: Giardia FBPA inh)
COc1cc(CNc2nc(C)c(-c3ccn(C4Cc5ccccc5C4)n3)s2)cc2c1OCO2	none (no result: Giardia FBPA inh)
COC(=O)C1=C(C(=O)OC)[C@@H]2N(C)c3ccccc3[C@@]23C[C@@H](C(=O)OC)N(S(=O)(=O)c2ccc4c(c2)OCCN4C)C3=N1	none (no result: VACV mCherry inh, FMDV inh, VACV Venus inh)
O=C(NCCS(=O)(=O)NCCc1ccccc1)c1ccc2c(c1)OCO2	none (no result: Giardia FBPA inh)
CS(=O)(=O)N(Cc1ccccc1)c1ccc(C(=O)Nc2ccc(C(N)=O)cc2)cc1	none (no result: VACV mCherry inh, VACV Venus inh)
Cc1[nH][nH]c(=O)c1C(c1c(C)[nH][nH]c1=O)c1cn(C)c2ccccc12	Giardia FBPA inh 2.8µM
O=C(CSc1ncnc2c1nnn2Cc1ccc(F)cc1)NC1CCCCC1	none
CCOc1ccc(C(=O)C(CCC(CN(C)C)C(=O)c2ccc(OCC)cc2)CN(C)C)cc1 (stereo not drawn)	FMDV inh 16µM (no result: VACV mCherry inh, VACV Venus inh)
COc1ccc(C2=C/C(=C\c3ccc(OC(C)=O)cc3)C(=O)O2)cc1	none
C=CC1=C(C(=O)O)N2C(=O)C(NC(=O)Cc3ccccc3)C2SC1 (stereo not drawn)	Giardia FBPA inh 15.8µM (no result: FMDV inh)
Cc1cccc(-n2ncc3c(N4CCCC(C)C4)ncnc32)c1 (stereo not drawn)	FMDV inh 25µM (no result: Giardia FBPA inh)
FC(F)(F)c1cnc(NNC(=S)Nc2cccnc2)c(Cl)c1	VACV mCherry inh 10µM, VACV Venus inh inconclusive
Cc1csc(SCC(=O)Nc2cc(S(=O)(=O)N3CCCC3)ccc2Cl)n1	none
Cc1ccccc1CS(=O)(=O)c1nnc([C@H](Cc2ccccc2)NC(=O)OC(C)(C)C)o1	FMDV inh 28.2µM
COc1ccc(Sc2ccc(-c3nc4cnccn4c3NC3CCCCC3)cc2OC)cc1	VACV mCherry inh inconclusive, FMDV inh inconclusive, VACV Venus inh 11.2µM (no result: Giardia FBPA inh)
NC(=O)COc1ccc(C(=O)/C=C2/C(=O)Nc3ccccc32)cc1	FMDV inh inconclusive
Cc1cccc(C(=O)N2CCc3cc(CNC(=O)c4ccco4)ccc32)c1	FMDV inh 28µM (no result: Giardia FBPA inh)
COc1ccc(CN(Cc2ccccc2)C(=O)c2ccncc2)cc1COc1ccc(NC(C)=O)cc1	none (no result: FMDV inh, Giardia FBPA inh)
CCCCc1c(-c2ccccc2OC)ncn1CCc1ccccc1Cl	FMDV inh 35.5µM (no result: Giardia FBPA inh)
CCCN1CCN(C(=O)c2cnn(-c3ncc4c(n3)-c3ccccc3CCC4)c2COC)CC1	none (no result: Giardia FBPA inh)
CCc1noc(C)c1C(=O)Nc1ccc(S(=O)(=O)N2CCCCC2)cc1	none (no result: Giardia FBPA inh)
CCCc1ccc(C2C3=C(CC(C)(C)CC3=O)NC3=C2C(=O)c2ccccc23)cc1 (stereo not drawn)	VACV Venus inh inconclusive
COc1cnc(-c2ccccn2)nc1NC(C)C	VACV mCherry inh 4.47µM, VACV Venus inh inconclusive, Giardia FBPA inh inconclusive
O=C(CCc1ccccc1)c1ccc2c(c1)OCCCO2	none (no result: VACV mCherry inh, VACV Venus inh)
Cc1cc(C(=O)NNC(=O)CCCOc2ccccc2)c(C)o1	none (no result: Giardia FBPA inh)
Cc1cc(/C=C\c2ccc3cc(N(C)C)ccc3[n+]2C)c(C)n1-c1ccccc1	FMDV inh 20µM, Giardia FBPA inh inconclusive
C[n+]1cccc(Br)c1	none (no result: FMDV inh, Giardia FBPA inh)
CCOc1cc(/C=C2\CN(C)C/C(=C\c3ccc(O)c(OCC)c3)C2=O)ccc1O	VACV mCherry inh inconclusive, FMDV inh 18µM, VACV Venus inh inconclusive, Giardia FBPA inh inconclusive
Cc1c(C(=O)NCc2ccco2)cnn1-c1ncc2c(n1)-c1ccccc1CC2	none (no result: Giardia FBPA inh)
COc1cc(-c2ccc(Cl)cn2)cc2c1OCCN(C(=O)c1ccccc1-n1cccn1)C2	none (no result: Giardia FBPA inh)
COC1=CC(=O)c2c(ccc3ncnc(N)c23)C1=O	VACV mCherry inh inconclusive, FMDV inh 2.5µM, VACV Venus inh inconclusive (no result: Giardia FBPA inh)

Source: PubChem BioAssay
